Assay results taken from PubChem BioAssay (NCI).
The panel holds about 83,000 compounds, 20% with a hit somewhere; the sample as a whole holds those more often.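 Results are percent growth after 48 hours of single-concentration exposure. 100 means growth as in untreated cells, lower positive values show inhibition; negative values down to -100 show cell death.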 Unmarked numbers belong to inactive results. The source made the active and inactive calls. Rule for the calls: active = growth percent below 10; inactive = the rest.

Experiments:
Experiment in all cases: NCI-60 one-dose screen, 48 h (100 = growth as untreated, 0 = no growth, -100 = all killed)
Settings in all cases: 10 µM unless noted
[1] = system: NCI-H23 lung
[2] = system: NCI-H322M lung
[3] = system: HOP-62 NSCLC
[4] = system: NCI-H460 lung
[5] = system: HOP-92 NSCLC
[6] = system: NCI-H522 lung
[7] = system: A549/ATCC NSCLC
[8] = system: 786-0 renal
[9] = system: COLO 205 colon
[10] = system: DU-145 prostate
[11] = system: K-562 leukemia
[12] = system: MALME-3M melanoma
[13] = system: MDA-MB-231 breast
[14] = system: RXF 393 renal
[15] = system: SF-268 CNS
[16] = system: SF-295 CNS
[17] = system: SF-539 CNS
[18] = system: UACC-257 melanoma
[19] = system: M14 melanoma
[20] = system: HCT-15 colon

SMILES | growth [1] | growth [2] | growth [3] | growth [4] | growth [5] | growth [6] | growth [7] | growth [8] | growth [9] | growth [10] | growth [11] | growth [12] | growth [13] | growth [14] | growth [15] | growth [16] | growth [17] | growth [18] | growth [19] | growth [20]
CC(C)C[C@H](C(=O)N[C@H](C(N)=O)C(C)C)N1CC=CCN(OCc2ccccc2)S1(=O)=O | 111% [2.5 µM] | 105% [2.5 µM] | 99.3% [2.5 µM] | 110% [2.5 µM] | 82.9% [2.5 µM] | 86.4% [2.5 µM] | 94.5% [2.5 µM] | 102% [2.5 µM] | 105% [2.5 µM] | 131% [2.5 µM] | 100% [2.5 µM] | 113% [2.5 µM] | 93.4% [2.5 µM] | 111% [2.5 µM] | 108% [2.5 µM] | 114% [2.5 µM] | 99.9% [2.5 µM] | 91.2% [2.5 µM] | 100% [2.5 µM] | 104% [2.5 µM]
CN1C(=O)N(C)C2C1NN=c1s/c(=C\c3ccc([N+](=O)[O-])cc3)c(=O)n12 (stereo unspecified) | 87.3% | 85.4% | 68.9% | 32% | 77.6% | 43.6% | 59.9% | 64.4% | 56.7% | 77.4% | 22% | 65.9% | 75.1% | 78.6% | 77.1% | 40.8% | 54.7% | 63.6% | 51.2% | 37.6%
COc1ccc(-n2c(C(O)c3ccccc3)n[nH]c2=S)cc1 (stereo unspecified) | 101% | 102% | 92.5% | 108% | 83.6% | 89.7% | 102% | 99.1% | 110% | 113% | 99.3% | 94.9% | 92.2% | – | 95.9% | – | 101% | 90.4% | 90% | 107%
COc1cc(/C=C/C(=O)N2c3ccccc3CC2C)c(OC)c2c1OCO2 (stereo unspecified) | 90.8% | 101% | 119% | 98.2% | 97.4% | 81.5% | 89.1% | 94.9% | 125% | 94.5% | – | 101% | 92.2% | – | 97% | 83.6% | 98.3% | 100% | 90.7% | 69.8%
CCCCCCCCCCOC(=O)c1ccccc1C(=O)OCCCC | 107% | 108% | 107% | 120% | 91.3% | 91.2% | 111% | 106% | 117% | 114% | 99.9% | 157% | – | – | 109% | – | 103% | 111% | 100% | 111%
CCCCc1c(CCC)c(=N)c2ccccc2n1C | 99.2% | 85.3% | 78% | 67.7% | 48.2% | 100% | 69.8% | 73.8% | 70.5% | 79.9% | 8.23% (active) | – | 43.2% | 90.9% | 81.4% | 9.89% (active) | 74.1% | 30.8% | 55.3% | 44.5%
COc1ccc(-c2nsc3c2NC(=O)CC3c2ccc3c(c2)OCCO3)cc1 (stereo unspecified) | 29% | 74.8% | 34.8% | 6.65% (active) | 66.1% | -15.2% (active) | 28.9% | 28.3% | -70.4% (active) | 5.37% (active) | 13.3% | 59.9% | – | 0.635% (active) | 55.4% | 0.403% (active) | -17% (active) | 76.2% | 19.7% | 14.6%
CCn1c(-c2nonc2Nc2ccc(OC)cc2)nc2ccccc21 | 107% | 105% | 115% | 109% | 134% | 89% | 93.5% | 95.1% | 124% | 113% | 118% | 120% | – | 120% | 110% | 132% | 107% | 104% | 104% | 97.7%
CCOc1ccc2nc(C)cc(Nc3ccc(Br)cc3)c2c1 | 95.8% | 93.9% | 109% | 101% | 105% | 107% | 95.2% | 108% | 95.9% | 110% | 87.6% | – | 109% | 110% | 108% | 110% | 103% | 103% | 121% | 82.2%
O=C(Nc1ccc(-c2nc3ccc(NC(=O)c4ccc(Cl)cc4)cc3[nH]2)cc1)c1ccc(Cl)cc1 | 56% | 10.4% | 29.2% | 26.3% | 41.2% | -65.6% (active) | 4.64% (active) | -22.8% (active) | -74.3% (active) | 44.1% | -1.36% (active) | – | -0.679% (active) | -49% (active) | 43.7% | -68% (active) | -68.2% (active) | -15.8% (active) | 2.14% (active) | 32.1%
COc1ccc(C2NCCc3c2[nH]c2ccccc32)cc1CN1CCN(c2ccc(F)cc2)CC1 (stereo unspecified) | 64.8% | 78.5% | 63.4% | 5.7% (active) | -18.7% (active) | 40.8% | 63.7% | 51% | 47.6% | 78.5% | 17% | – | -32.5% (active) | -9.51% (active) | 76.4% | -67.2% (active) | 58.8% | -39.9% (active) | -30% (active) | 8.26% (active)
Cc1ccc(C(=O)c2oc3ccc4c(C)cc(=O)oc4c3c2C)cc1 | 40.4% | 63.1% | 61.3% | 3.14% (active) | 9.32% (active) | 25.7% | 14.8% | 57.3% | -59.7% (active) | 64.7% | 11.7% | – | 46.8% | 37.2% | 52.1% | 4.06% (active) | 46.7% | -4.34% (active) | 42.5% | 23%
COC(=O)C1(C)COP(=O)(Nc2ccc(OC)cc2)OC1 (stereo unspecified) | 102% | 90.3% | 107% | 109% | 109% | 111% | 98% | 99.1% | 109% | 111% | – | 116% | 110% | 113% | 103% | 107% | 104% | 98.7% | 102% | 108%
COc1cc(C#N)cc2[nH]c(=O)oc12 | 104% | 106% | 103% | 110% | 95.5% | 103% | 101% | 98.7% | 105% | 99% | 123% | 89.8% | – | 128% | 100% | 92.4% | 101% | 106% | 102% | 95.6%
COc1ccc(-c2cn3c(C(=O)Nc4ccccc4Cl)c(-c4ccccc4)c4c3n2CCCC4)cc1 | 86.8% | 102% | 88.1% | 75.2% | 64.3% | 76.7% | 85.3% | 90.8% | 77.2% | 86.2% | 49.8% | – | 87.3% | 109% | 93.1% | 54.7% | 87% | 91.3% | 73.6% | 60.8%
Cn1c(C(=O)c2cccc3ccccc23)nc2ccccc21 | 19.4% | -2.65% (active) | 18.6% | 3.61% (active) | 34% | -4.82% (active) | 3.42% (active) | 5.77% (active) | 12.9% | 18.3% | 7.22% (active) | – | 29.1% | 13.5% | 2.01% (active) | – | -1.45% (active) | -7.56% (active) | -45.9% (active) | 29.4%
